Measured values taken from the supplement of paper PMC7724964.

What was measured:
Assay in all cases: phage ELISA signal ratio (GST-PRM binding over GST background); higher = stronger binding of peptide-phage to the PRM
[1] = target: T1, DOK1 151-256 IRS (domain begin residue: 151, domain end residue: 256), Q99704
T1 chain: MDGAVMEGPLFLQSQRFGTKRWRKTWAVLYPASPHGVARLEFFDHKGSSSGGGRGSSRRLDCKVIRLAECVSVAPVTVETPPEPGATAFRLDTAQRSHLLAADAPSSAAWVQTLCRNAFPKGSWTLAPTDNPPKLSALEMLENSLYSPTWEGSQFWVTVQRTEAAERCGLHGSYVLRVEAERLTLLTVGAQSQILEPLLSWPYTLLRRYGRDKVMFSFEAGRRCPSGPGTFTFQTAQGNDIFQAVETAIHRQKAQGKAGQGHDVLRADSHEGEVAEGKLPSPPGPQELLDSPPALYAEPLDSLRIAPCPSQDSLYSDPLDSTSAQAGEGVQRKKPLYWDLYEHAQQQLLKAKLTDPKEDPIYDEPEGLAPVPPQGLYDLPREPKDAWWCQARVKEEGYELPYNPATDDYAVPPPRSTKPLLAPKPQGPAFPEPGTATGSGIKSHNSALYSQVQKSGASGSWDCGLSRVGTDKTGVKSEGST
Procedure: (§1)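 Phage-displayed random hexadecapeptides (Cys-free, flanked by invariant Gly linkers, fused to the M13 P8 major coat protein) were selected over 5 rounds against GST-fused human PRM domains. Individual clones from rounds 4-5 were tested by phage ELISA, and positive clones binding the target but not GST were sequenced. Values are the ELISA signal ratio of target over background (GST); the background signal is given separately.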

[2] = target: DEPDC6 20-129 DEP (domain begin residue: 20, domain end residue: 129)
Procedure: as §1

[3] = target: DEPDC1B 7-110 DEP (domain begin residue: 7, domain end residue: 110), Q8WUY9
DEPDC1B 7-110 DEP (domain begin residue: 7, domain end residue: 110), Q8WUY9, sequence (Q8WUY9 whole entry): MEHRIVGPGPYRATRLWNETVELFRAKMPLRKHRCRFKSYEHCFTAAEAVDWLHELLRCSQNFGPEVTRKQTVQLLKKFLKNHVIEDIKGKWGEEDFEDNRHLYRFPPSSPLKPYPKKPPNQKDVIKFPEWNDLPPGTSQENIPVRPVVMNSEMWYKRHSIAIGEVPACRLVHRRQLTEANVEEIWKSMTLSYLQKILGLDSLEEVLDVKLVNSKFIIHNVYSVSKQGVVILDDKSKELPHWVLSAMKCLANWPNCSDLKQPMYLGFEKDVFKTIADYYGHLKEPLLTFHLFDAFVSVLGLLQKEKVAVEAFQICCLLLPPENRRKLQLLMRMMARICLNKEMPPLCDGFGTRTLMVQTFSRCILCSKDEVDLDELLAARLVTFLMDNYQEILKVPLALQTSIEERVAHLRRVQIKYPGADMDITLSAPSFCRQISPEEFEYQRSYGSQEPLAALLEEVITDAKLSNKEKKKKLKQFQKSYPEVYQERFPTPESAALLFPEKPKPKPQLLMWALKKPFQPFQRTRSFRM
Procedure: as §1

[4] = target: T2, CLTC 1-363 Clathrin_propel+Clathrin-link (domain begin residue: 1, domain end residue: 363), Q00610
T2 chain: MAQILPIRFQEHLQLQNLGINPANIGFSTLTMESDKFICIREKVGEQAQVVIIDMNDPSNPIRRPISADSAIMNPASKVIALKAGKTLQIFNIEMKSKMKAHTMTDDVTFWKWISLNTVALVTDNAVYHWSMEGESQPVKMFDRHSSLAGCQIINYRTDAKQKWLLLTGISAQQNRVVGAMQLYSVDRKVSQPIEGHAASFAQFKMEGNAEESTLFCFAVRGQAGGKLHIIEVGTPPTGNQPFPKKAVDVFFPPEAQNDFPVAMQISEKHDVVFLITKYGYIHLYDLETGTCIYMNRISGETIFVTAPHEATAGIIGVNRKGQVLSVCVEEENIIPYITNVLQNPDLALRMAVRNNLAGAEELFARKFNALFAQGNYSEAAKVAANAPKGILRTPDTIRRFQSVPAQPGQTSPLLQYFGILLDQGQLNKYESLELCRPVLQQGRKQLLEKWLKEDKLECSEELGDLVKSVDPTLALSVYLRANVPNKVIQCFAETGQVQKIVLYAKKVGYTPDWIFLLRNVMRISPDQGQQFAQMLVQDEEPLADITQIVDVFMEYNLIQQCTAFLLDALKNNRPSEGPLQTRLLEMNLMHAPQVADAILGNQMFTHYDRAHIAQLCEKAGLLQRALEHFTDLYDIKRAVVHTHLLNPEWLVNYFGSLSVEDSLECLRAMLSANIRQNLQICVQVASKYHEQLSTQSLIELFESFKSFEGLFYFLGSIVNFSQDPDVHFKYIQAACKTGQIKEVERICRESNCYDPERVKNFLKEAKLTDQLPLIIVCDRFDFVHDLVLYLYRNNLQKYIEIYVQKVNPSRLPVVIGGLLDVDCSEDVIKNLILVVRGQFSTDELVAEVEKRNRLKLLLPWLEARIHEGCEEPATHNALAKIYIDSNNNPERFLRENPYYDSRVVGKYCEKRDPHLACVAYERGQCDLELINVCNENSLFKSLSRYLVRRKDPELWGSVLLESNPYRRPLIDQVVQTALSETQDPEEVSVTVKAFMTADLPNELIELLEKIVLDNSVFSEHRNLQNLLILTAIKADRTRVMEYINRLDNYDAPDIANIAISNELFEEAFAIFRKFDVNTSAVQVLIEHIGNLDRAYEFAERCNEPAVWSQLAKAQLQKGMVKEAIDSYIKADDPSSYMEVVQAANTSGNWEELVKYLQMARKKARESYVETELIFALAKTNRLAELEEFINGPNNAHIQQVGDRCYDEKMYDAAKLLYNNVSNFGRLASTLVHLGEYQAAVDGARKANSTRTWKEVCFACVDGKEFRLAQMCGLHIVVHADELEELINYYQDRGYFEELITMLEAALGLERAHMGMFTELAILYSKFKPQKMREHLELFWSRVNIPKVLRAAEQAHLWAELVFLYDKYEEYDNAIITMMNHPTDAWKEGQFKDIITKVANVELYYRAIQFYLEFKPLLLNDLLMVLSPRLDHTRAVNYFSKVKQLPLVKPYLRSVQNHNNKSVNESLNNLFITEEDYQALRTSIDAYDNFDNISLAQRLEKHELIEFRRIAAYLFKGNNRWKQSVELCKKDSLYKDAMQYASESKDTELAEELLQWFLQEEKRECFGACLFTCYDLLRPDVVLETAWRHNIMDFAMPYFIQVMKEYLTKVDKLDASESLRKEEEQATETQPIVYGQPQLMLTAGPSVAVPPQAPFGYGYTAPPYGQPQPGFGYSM
Procedure: as §1

[5] = target: DCTN1 26-97 CAP_GLY (domain begin residue: 26, domain end residue: 97), Q14203
DCTN1 26-97 CAP_GLY (domain begin residue: 26, domain end residue: 97), Q14203, sequence (Q14203 whole entry): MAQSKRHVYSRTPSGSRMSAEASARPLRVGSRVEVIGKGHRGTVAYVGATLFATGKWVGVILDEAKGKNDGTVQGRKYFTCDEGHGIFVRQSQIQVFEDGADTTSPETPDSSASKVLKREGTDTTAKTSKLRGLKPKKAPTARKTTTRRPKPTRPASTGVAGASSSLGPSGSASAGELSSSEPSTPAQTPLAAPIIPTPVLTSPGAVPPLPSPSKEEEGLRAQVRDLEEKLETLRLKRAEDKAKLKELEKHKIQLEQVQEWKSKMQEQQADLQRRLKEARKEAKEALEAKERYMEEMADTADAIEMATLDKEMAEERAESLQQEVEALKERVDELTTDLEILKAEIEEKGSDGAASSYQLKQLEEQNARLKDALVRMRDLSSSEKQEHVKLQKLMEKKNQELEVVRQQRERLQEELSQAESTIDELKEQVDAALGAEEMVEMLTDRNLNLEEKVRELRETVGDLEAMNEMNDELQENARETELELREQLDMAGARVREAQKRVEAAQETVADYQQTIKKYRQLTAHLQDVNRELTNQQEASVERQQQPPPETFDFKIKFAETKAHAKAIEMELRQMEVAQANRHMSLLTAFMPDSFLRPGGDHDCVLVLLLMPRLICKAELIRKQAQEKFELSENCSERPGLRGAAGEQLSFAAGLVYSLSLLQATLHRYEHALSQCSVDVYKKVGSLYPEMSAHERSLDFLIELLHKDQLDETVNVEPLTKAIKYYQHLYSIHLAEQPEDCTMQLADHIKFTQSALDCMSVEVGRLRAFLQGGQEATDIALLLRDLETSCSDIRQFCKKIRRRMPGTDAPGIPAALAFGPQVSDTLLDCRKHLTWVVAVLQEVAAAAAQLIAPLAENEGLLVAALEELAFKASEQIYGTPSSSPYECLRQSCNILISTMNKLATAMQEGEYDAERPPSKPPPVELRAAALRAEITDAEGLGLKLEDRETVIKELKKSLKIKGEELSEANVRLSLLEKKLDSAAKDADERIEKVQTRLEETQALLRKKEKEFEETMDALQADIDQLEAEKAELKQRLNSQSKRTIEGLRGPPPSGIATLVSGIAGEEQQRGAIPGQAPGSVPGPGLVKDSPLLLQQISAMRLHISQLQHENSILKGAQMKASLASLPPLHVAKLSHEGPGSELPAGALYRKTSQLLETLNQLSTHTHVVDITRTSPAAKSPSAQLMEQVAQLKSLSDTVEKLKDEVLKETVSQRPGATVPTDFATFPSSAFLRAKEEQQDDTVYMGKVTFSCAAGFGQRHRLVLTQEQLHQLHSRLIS
Procedure: as §1

[6] = target: T3, DOK2 146-252 IRS (domain begin residue: 146, domain end residue: 252), O60496
T3 chain: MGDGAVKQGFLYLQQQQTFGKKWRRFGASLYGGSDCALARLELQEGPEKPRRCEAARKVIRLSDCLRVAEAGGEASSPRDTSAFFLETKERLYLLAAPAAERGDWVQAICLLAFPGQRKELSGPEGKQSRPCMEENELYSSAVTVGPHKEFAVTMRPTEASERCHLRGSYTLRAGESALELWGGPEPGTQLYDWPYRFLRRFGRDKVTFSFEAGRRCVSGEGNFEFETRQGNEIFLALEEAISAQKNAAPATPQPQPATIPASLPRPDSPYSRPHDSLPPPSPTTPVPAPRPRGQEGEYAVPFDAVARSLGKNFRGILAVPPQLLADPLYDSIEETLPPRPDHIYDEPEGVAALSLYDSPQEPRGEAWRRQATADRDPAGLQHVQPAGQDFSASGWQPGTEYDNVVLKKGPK
Procedure: as §1

[7] = target: T4, CTDSP2 90-271 NIF (domain begin residue: 90, domain end residue: 271), O14595
T4 chain: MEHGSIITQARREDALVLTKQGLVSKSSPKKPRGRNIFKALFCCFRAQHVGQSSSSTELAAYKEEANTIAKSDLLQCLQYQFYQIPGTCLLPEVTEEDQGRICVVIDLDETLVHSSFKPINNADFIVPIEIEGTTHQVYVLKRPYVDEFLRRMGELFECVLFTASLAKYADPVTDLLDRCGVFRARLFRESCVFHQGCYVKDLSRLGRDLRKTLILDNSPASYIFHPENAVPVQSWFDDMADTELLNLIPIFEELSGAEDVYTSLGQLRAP
Procedure: as §1

[8] = target: DEPDC6 132-222 DEP (domain begin residue: 132, domain end residue: 222)
Procedure: as §1

B1: unnamed (peptide)
chain: DNHWIWKEVNPMFMKD
- phage ELISA signal ratio [1]: 30.4

B2: unnamed (peptide)
chain: DWPNYPANSWKYVTWA
- phage ELISA signal ratio [1]: 10.2

B3: unnamed (peptide)
chain: DFQGIMDSYRAMEINT
- phage ELISA signal ratio [2]: 20.1

B4: unnamed (peptide)
chain: DLPYEWSHFWDSIEHH
- phage ELISA signal ratio [3]: 4.2

B5: unnamed (peptide)
chain: WLDYNDWLEMDHWEYV
- phage ELISA signal ratio [4]: 23.8

B6: unnamed (peptide)
chain: MYEFLIEPEDDWWWWN
- phage ELISA signal ratio [4]: 26.5

B7: unnamed (peptide)
chain: LAGFHPWFSEMLAEYH
- phage ELISA signal ratio [2]: 8.33

B8: unnamed (peptide)
chain: DWAQVLWQDAHDWPVY
- phage ELISA signal ratio [4]: 23.9

B9: unnamed (peptide)
chain: YTLTIDELEHWLSAGG
- phage ELISA signal ratio [4]: 31.7

B10: unnamed (peptide)
chain: QMVWHYPWEATDTHGW
- phage ELISA signal ratio [1]: 33.5

B11: unnamed (peptide)
chain: MSDPPTLEHWEYMSWE
- phage ELISA signal ratio [5]: 12

B12: unnamed (peptide)
chain: EPWVDWSESMWAWVNT
- phage ELISA signal ratio [1]: 17.6

B13: unnamed (peptide)
chain: THSEQWFETLMWNFHN
- phage ELISA signal ratio [2]: 3.26

B14: unnamed (peptide)
chain: PGEMQESNWLWKFVDW
- phage ELISA signal ratio [1]: 29.1

B15: unnamed (peptide)
chain: DLMVWYDNPYYHSEMI
- phage ELISA signal ratio [6]: 9.37

B16: unnamed (peptide)
chain: DWVWSDVGGHVPQVWD
- phage ELISA signal ratio [1]: 25

B17: unnamed (peptide)
chain: QDEWVPWQLWSQWESI
- phage ELISA signal ratio [5]: 26.4

B18: unnamed (peptide)
chain: EMLAGNEFRAMMDEYY
- phage ELISA signal ratio [2]: 7.5

B19: unnamed (peptide)
chain: TMAWEWIGNDVYVSHD
- phage ELISA signal ratio [6]: 7.8

B20: unnamed (peptide)
chain: MESAFQQVMLAYYQEL
- phage ELISA signal ratio [2]: 21.9

B21: unnamed (peptide)
chain: WSEVWWTDLEGAMFWV
- phage ELISA signal ratio [1]: 16.2

B22: unnamed (peptide)
chain: MPWPMWEQYQQHMQWV
- phage ELISA signal ratio [1]: 19.7

B23: unnamed (peptide)
chain: ADQWVWHYIMEMEQVR
- phage ELISA signal ratio [1]: 33

B24: unnamed (peptide)
chain: DQQQWDDMDWLATWML
- phage ELISA signal ratio [4]: 32.5

B25: unnamed (peptide)
chain: MPVWWEDWYWDWKSMH
- phage ELISA signal ratio [2]: 6.24

B26: unnamed (peptide)
chain: FKEWTWSPVEWGQAES
- phage ELISA signal ratio [5]: 6.09

B27: unnamed (peptide)
chain: YDQTGWAWVHEMQDMV
- phage ELISA signal ratio [1]: 8.33

B28: unnamed (peptide)
chain: DEWMLNETWIDYQELH
- phage ELISA signal ratio [1]: 20

B29: unnamed (peptide)
chain: EPFMVAWESFMLTHAM
- phage ELISA signal ratio [7]: 7.49

B30: unnamed (peptide)
chain: SPFVYDIVDLGFPSIM
- phage ELISA signal ratio [4]: 22.5

B31: unnamed (peptide)
chain: DWEAWHHNVDFAWGWV
- phage ELISA signal ratio [1]: 9.3

B32: unnamed (peptide)
chain: DEWTWHFVEQPWHMAG
- phage ELISA signal ratio [6]: 7.99

B33: unnamed (peptide)
chain: QWMGLSVEQFAMNPWY
- phage ELISA signal ratio [1]: 17.7

B34: unnamed (peptide)
chain: QFDLWMRNVMLDFWAD
- phage ELISA signal ratio [2]: 11.2

B35: unnamed (peptide)
chain: DLQWKWVYWHDLDDGE
- phage ELISA signal ratio [1]: 22.6

B36: unnamed (peptide)
chain: WNEWNEKEMLWESVEG
- phage ELISA signal ratio [1]: 37.8

B37: unnamed (peptide)
chain: MQMTFLDMMEQYRLME
- phage ELISA signal ratio [2]: 33.8

B38: unnamed (peptide)
chain: DLIWWTDLTEEYGTHV
- phage ELISA signal ratio [4]: 21.9

B39: unnamed (peptide)
chain: EWFMDASGYWNNLQVS
- phage ELISA signal ratio [1]: 7.98

B40: unnamed (peptide)
chain: WVWHDMHLSAPFQHQE
- phage ELISA signal ratio [1]: 3.72

B41: unnamed (peptide)
chain: HGMDYLNREFPWDWWT
- phage ELISA signal ratio [5]: 16.6

B42: unnamed (peptide)
chain: GDKSEWFRALLDEYLV
- phage ELISA signal ratio [2]: 21.6

B43: unnamed (peptide)
chain: GETHLMFSNMMEFYKY
- phage ELISA signal ratio [2]: 19.9

B44: unnamed (peptide)
chain: EQVSFMHEWHQRFWQT
- phage ELISA signal ratio [7]: 9.81

B45: unnamed (peptide)
chain: MYTFEEMWMHWKLVEM
- phage ELISA signal ratio [2]: 23.6

B46: unnamed (peptide)
chain: WVTWDNSSLKWIDETY
- phage ELISA signal ratio [1]: 28

B47: unnamed (peptide)
chain: EVPLWFYNIISEFHET
- phage ELISA signal ratio [2]: 13.8

B48: unnamed (peptide)
chain: HEFTPPWTWDWDIPHI
- phage ELISA signal ratio [5]: 7.35

B49: unnamed (peptide)
chain: DDGWMMDWWHQAQLQM
- phage ELISA signal ratio [2]: 6.22

B50: unnamed (peptide)
chain: MEWTWEQWDLGADYVK
- phage ELISA signal ratio [5]: 21.2

B51: unnamed (peptide)
chain: DTKWNIVHWDWDTWVH
- phage ELISA signal ratio [1]: 16.4

B52: unnamed (peptide)
chain: VWDLDTSADYLWVWMG
- phage ELISA signal ratio [1]: 19.3

B53: unnamed (peptide)
chain: WELQWDAIWGFPDELA
- phage ELISA signal ratio [4]: 30.6

B54: unnamed (peptide)
chain: EQQHDKFQMMMNIYKY
- phage ELISA signal ratio [2]: 23

B55: unnamed (peptide)
chain: EVFDLISWDDGMWHSV
- phage ELISA signal ratio [4]: 28.8

B56: unnamed (peptide)
chain: IWWEQLHQDDWQAIWA
- phage ELISA signal ratio [8]: 15.1

B57: unnamed (peptide)
chain: VDDGDWVWVHVSQQFM
- phage ELISA signal ratio [1]: 31.2
